BLM inh: Bloom syndrome helicase (human) inhibition; Potency, µM (top dose mostly 56.1 µM), for inactives: at the top dose activity change, negative = inhibition, hits mostly inhibitors; recombinant BLM DNA unwinding, fluorescence dequenching; AID 2528; 350,000 compounds, 0.2% hits;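 also: potency is read from the fitted curve at half-maximal effect; plate controls were vehicle for no effect and no enzyme for full effect; nearly all actives have a fitted effect of over 35% in size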
PI5P4K alpha inh: blocks human PI5P4K alpha kinase activity; P48426; 330,000 compounds, 1.2% hits; max response, %; PI5P4Kalpha enzyme, ADP-Glo luminescence, 60 min; stronger effect = lower value; active = max response of -50% or lower; inconclusive = between -30% and -50%; inactive = -30% or higher; also: value at the top dose of about 77 µM; % is scaled to controls: 0 for no effect and ±100 for the full control effect
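Reactions run in 0.038 M HEPES pH 7.4, 0.28 mM EGTA, 0.1% CHAPS and 5% DMSO, with PI5P4Kalpha, substrate, compound and 5 microM ATP final, one hour at room temperature. Readout is ADP-Glo luminescence.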
FEN1 inh-1: human FEN1 inhibition; Potency, µM (top dose mostly 114 µM), inactives show at the top dose activity change, negative = inhibition, actives largely listed as inhibitors; AID 588795; Recombinant FEN1 flap cleavage, fluorescence, 15 min; 390,000 compounds, 0.35% hits; P39748; also: potency is read from the fitted curve at half-maximal effect; % is scaled to controls: 0 for no effect and ±100 for the full control effect; nearly all actives have a fitted effect of over 65% in size
Target sequence (P39748 whole entry, looked up): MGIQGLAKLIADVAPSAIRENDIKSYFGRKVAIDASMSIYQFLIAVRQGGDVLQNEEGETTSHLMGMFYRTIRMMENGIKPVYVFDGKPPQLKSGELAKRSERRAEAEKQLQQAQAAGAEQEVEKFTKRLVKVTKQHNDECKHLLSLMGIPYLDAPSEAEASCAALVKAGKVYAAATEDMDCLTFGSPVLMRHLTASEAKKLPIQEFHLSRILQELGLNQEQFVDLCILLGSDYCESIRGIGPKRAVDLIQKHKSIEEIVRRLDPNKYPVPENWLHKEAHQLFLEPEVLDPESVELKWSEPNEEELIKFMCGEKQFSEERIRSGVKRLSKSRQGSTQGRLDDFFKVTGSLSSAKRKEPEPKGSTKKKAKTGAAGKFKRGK
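Enzyme 10 nM, 15 min RT preincubation with compound; start with substrate 50 nM final; reads at 0 and 15 min; qHTS titration, four-parameter Hill fit.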
WRN inhibitor: WRN helicase (human) inhibition; Q14191; WRN helicase unwinding, fluorescent forked duplex, kinetic; Potency, µM (highest dose often 114 µM), for the others: top-dose activity change, negative = inhibition, actives largely listed as inhibitors; 360,000 compounds, 0.46% hits; AID 651768; also: potency is read from the fitted curve at half-maximal effect; % is scaled to controls: 0 for no effect and ±100 for the full control effect; nearly all actives have a fitted effect of over 55% in size
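Primary qHTS, 1536-well format. 20 nM WRN + compound, 15 min RT; start with 100 nM forked fluorophore/quencher duplex, 2 mM ATP (final); kinetic read ex 525/em 598 nm.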
RECQ1 helicase: RECQ1 (human) helicase inhibition. Potency, µM (top dose mostly 57.3 µM), without a hit: top-dose activity, negative = inhibition, hits mostly inhibitors. 240,000 compounds, 0.54% hits. P46063. RECQ1 DNA unwinding, red fluorescence kinetic read;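 also: potency is read from the fitted curve at half-maximal effect; plate controls were vehicle for no effect and no enzyme for full effect; nearly all actives have a fitted effect of over 30% in size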
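RECQ1T1 50 nM; forked duplex (20 bp + 30-nt ss tails) 200 nM, ATP 2 mM final; pH 8.0, 2 mM MgCl2, 2.5 ug/ml poly(dI-dC); 15 min compound preincubation; discontinuous kinetic read over 2 h at RT.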
APE1 inh: blocks human APE1 abasic DNA cleavage; recombinant APE1, TAMRA/BHQ-2 abasic DNA cleavage fluorescence; Potency, µM (series often up to 65.8 µM), without a hit: at the highest dose activity change, negative = inhibition, most hits filed as inhibitors; 350,000 compounds, 0.35% hits;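 also: potency is read from the fitted curve at half-maximal effect; plate controls were vehicle for no effect and reference inhibitor for full effect; nearly all actives have a fitted effect of over 55% in size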
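Kinetic fluorescence read (525 ex/598 em nm, three reads 60 s apart) of AP-site incision; signal = third minus first read. Enzyme 0.75 nM, dual-labelled THF duplex 50 nM, compound preincubation 15 min RT.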
FEN1 inh-2: confirmation of human FEN1 inhibitors | FEN1 flap cleavage, TAMRA/BHQ2 fluorogenic DNA substrate | 880 compounds, 79% hits | shares compounds with FEN1 inh-1 | AID 720498 | Potency, µM, actives largely listed as inhibitors; also: potency is read from the fitted curve at half-maximal effect; nearly all actives have a fitted effect of over 60% in size
The depositor's hits bear a star; i = inactive; ? = inconclusive; nt = no result shown; ! = not confirmed by another sample; [ ] = remark or other dose. Rows were chosen to be rich in hits. Some 1.5% of all compounds tested hit in one or more screens of this group. Unless noted, calls follow the shape of the dose curve; as a rule, active = well fitted curve in the direction sought with a large enough effect; inconclusive = small, poorly fitted or top-dose-only effect, or another doubt; inactive = no such curve, though single readings can be large; an effect the other way counts as inactive or inconclusive.

SMILES	BLM inh	PI5P4K alpha inh	FEN1 inh-1	WRN inhibitor	RECQ1 helicase	APE1 inh	FEN1 inh-2
COc1cccc(N2C(=O)NC(=O)/C(=C/c3ccc([N+](=O)[O-])s3)C2=O)c1	-1%	?	40µM*	35µM*	?	?	15*
CC(=O)NC1CCSC1=O (configuration not stated)	nt	nt	nt	nt	nt	-3%[21 µM]	nt
O=NN(c1ccccc1)c1ccccc1	nt	nt	nt	nt	-17%	-1%	nt
CCOc1cccc(N2C(=O)/C(=C/c3ccco3)C(=O)NC2=S)c1	28µM*	-93*	22µM*	35µM*	nt	11µM*	43*
CC(=O)c1c(O)n(-c2cccc(Cl)c2)c(=O)[nH]c1=O (tested in a mixture with another compound)	-7%	10	-6%	-26%	-7%	0%	nt
CC1=C(O)C(=O)C=C2C1=CC=C1[C@]2(C)CC[C@@]2(C)C3C[C@](C)(C(=O)O)CC[C@@]3(C)CC[C@@]12C (some centres not stated)	-18%	nt	nt	nt	-12%	-1%	nt
CC[n+]1c(/C=C/C=C/c2ccc(N(C)C)cc2)sc2ccccc21	-1%	?	50µM*	56µM*	-8%	13%	38*
CC1CC(=O)O1 (configuration not stated)	nt	nt	nt	nt	2%	1%	nt
CCN(CC)c1ccc(/C=C2\C(=O)NC(=O)N(CC3CCCO3)C2=O)cc1 (configuration not stated)	2%	-18	?	-35%	-4%	0%	nt
Cc1ccc(N2C(=O)NC(=O)/C(=C\c3cc(C)n(-c4sc5c(c4C#N)CCCC5)c3C)C2=O)cc1	-20%	?	?	50µM*	?	2%	76*
COc1ccc(CN2C(=O)NC(=O)/C(=C/c3ccc([N+](=O)[O-])s3)C2=O)cc1	-22%	-75*	14µM*	40µM*	32µM*	?	17*
O=C1C[C@@H]2OCC=C3CN4CC[C@]56c7ccccc7N1[C@H]5[C@H]2[C@H]3C[C@H]46	nt	nt	nt	nt	nt	1%	nt
N[C@@H](Cc1cc(I)c(O)c(I)c1)C(=O)O	0%	-98*	7.9µM*	?	?	0%	60*
CCCSP(=S)(OCC)Oc1ccc(Cl)cc1Cl (configuration not stated)	-2%	nt	nt	nt	-8%	-11%	nt
Cc1cccc(N2C(=O)NC(=O)/C(=C/c3ccc(-c4ccc(C(=O)O)c(Cl)c4)o3)C2=O)c1	-5%	nt	nt	nt	2%	5%	nt
CCC1OC2(C)C(O)C(/C=C/C=C/C=C/c3oc(=O)cc(OC)c3C)OC1(C)C2OC(C)=O (configuration not stated)	0%	nt	nt	nt	-18%	-9%	nt
Cl/C=C/CCl	nt	nt	nt	nt	7%	17%	nt
Cc1cc(C)cc(-n2c(C)cc(/C=C3\C(=O)NC(=O)N(C)C3=O)c2C)c1	-10%	-10	-3%	-27%	-8%	4%	nt
CC[n+]1c(-c2ccccc2)c2cc(N)ccc2c2ccc(N)cc21	?	5	13µM*	3µM*	32µM*!	32µM*!	17*
O=C1NC(=S)NC(=O)C1=Cc1cccn1-c1ccc(O)cc1	-30%	-84*	35µM*	45µM*	-11%	?	76*
Cc1occc1C(=O)Nc1ccccc1	0%	nt	nt	nt	-8%	-7%	nt
c1ccc(N=NNc2ccccc2)cc1	nt	nt	nt	nt	-9%	4%	nt
COc1ccccc1N1C(=O)NC(=O)/C(=C/c2ccc([N+](=O)[O-])s2)C1=O	-14%	-63*	45µM*	35µM*	-26%	-12%	11*
CC(=O)NNc1ccccc1	nt	nt	nt	nt	0%	-4%	nt
